# Source: PubChem BioAssay
# Rows were chosen to be rich in hits. Some 11% of all compounds tested hit in one or more screens of this group.
# USP30 block = blocks human USP30 ubiquitin-rhodamine cleavage; purified USP30, Ub-rhodamine cleavage fluorescence; Q70CQ3; inhibition, % at 25 µM; 47,000 tested, 5.3% active
# USP28 block = inhibitors of human USP28 deubiquitinase; AID 1645857; inhibition, % at 25 µM; Q96RU2; purified USP28, Ub-rhodamine cleavage fluorescence, 30 min; 47,000 tested, 3% active
# USP17 inh = inhibitors of human USP17 deubiquitinase. purified USP17, Ub-rhodamine cleavage fluorescence, 3 h. 47,000 tested, 6.5% active. A8MUK1. inhibition, % at 50 µM
# * marks the source's active call; other numbers are inactive results; / = no result shown. Rule as the data show it: active = inhibition above about 30%; inactive = the rest.
SMILES,USP30 block,USP28 block,USP17 inh
COc1cc2c(c(OCC(=O)Nc3ccc4c(c3)OCCO4)c1)C(=O)O[C@@H](C)CCCC(=O)CCCCC2,51*,18,22
COc1ccc(Nc2nncc(=O)[nH]2)cc1Cl,12,5,6
O=C(Nc1ccccc1O)c1cc(F)ccc1-n1cnnn1,2,0,-5
O=C(/C=C/c1ccc2c(c1)OCO2)c1ccc(-n2cncn2)cc1,/,/,45*
Cc1ccc(S(=O)(=O)Nc2cc3[nH]c(=O)[nH]c3cc2C)c(C)c1,-13,-10,-1
C[C@]12C(=O)N(c3cccc(C(=O)O)c3)C(=O)N1CCc1c2[nH]c2ccccc12,36*,11,20
O=C(OCC(=O)N1CCc2ccccc21)c1cc([N+](=O)[O-])ccc1NCCO,/,/,60*
Cc1cccc(NC(=O)COc2cc(C)nc(N3CCCCC3)n2)c1,30*,14,/
Cc1ccc(-c2nc(CN3C(=O)NC(C)(c4ccc5c(c4)OCO5)C3=O)cs2)cc1 (stereo unspecified),12,22,7
CCn1ccc(C(=O)N2CCN(c3nc4c(OC)ccc(C)c4s3)CC2)n1,9,0,-1
O=C(CSc1nnc2ccc(-c3ccc4c(c3)OCO4)nn12)NCC1CCCO1 (stereo unspecified),42*,10,/
CC(C)(C)c1cc(C(=O)Nc2ccc3c(c2)OCCO3)n(Cc2ccccc2)n1,11,17,11
COc1cc(C2CN3C(=O)CN(C4CC4)C(=O)[C@]3(C)c3[nH]c4ccccc4c32)ccc1OC(C)C (stereo partly specified),-107,-19,-15
COc1ccc(-n2c(SCC(=O)c3ccc(F)cc3)nnc2-c2cccnc2)cc1,22,7,71*
Cc1cccc(-n2nnc(C(=O)Nc3cccc(Cl)c3)c2C)c1,14,14,14
CCn1cc(CN2CCc3nc4cc(-c5ccoc5C)[nH]n4c(=O)c3C2)cn1,-153,-50,-70
O=C(Nc1nc2ccccc2s1)c1ccc2c(c1)C(=O)N(Cc1cccnc1)C2=O,24,-3,58*
CCCCc1nc(SCC(=O)Nc2ccc(Br)cc2)c2c3c(sc2n1)COC(C)(C)C3,20,11,22
COc1ccc(NC(=O)CSc2nnc3n(-c4ccccc4)c(=O)c4c5c(sc4n23)CN(C)CC5)cc1,-5,17,-4
COc1ccc(-c2c(C)nn3c2ncc2c(=O)n(-c4ccccc4C#N)ccc23)cc1,6,2,-1
Cc1occc1-c1nnc(SCC(=O)N2CCN(c3ccc(F)cc3)CC2)o1,8,0,5
Cc1cccc(CNc2cc(-n3ccnc3)ncn2)c1,3,28,9
O=C1CC(c2ccccc2)Cc2nc(Nc3cc(Cl)cc(Cl)c3)ncc21 (stereo unspecified),-5,-9,33*
O=C(Cc1ccccc1)N1CCC2(CC1)OC(C(=O)N1CCCC1)Cn1ccnc12 (stereo unspecified),-50,-9,-22
Nc1c(-c2ccncc2)nsc1C(=O)NCc1cc(F)cc(F)c1,-5,2,-48
SMILES,USP30 block,USP28 block,USP17 inh
Cc1ccc(-c2ccc(NCCC(C)C)nn2)cc1S(=O)(=O)N1CCOCC1,23,13,3
COc1ccc(CN2CC[C@@H]3[C@H]2C(=O)NC[C@H](CCC(=O)NCc2cccnc2)N3C)cc1,38*,34*,-30
Cc1ccc(CNC(=O)C2CC(=O)N(c3ccc(OCC(=O)Nc4ccc(C)cc4C)cc3)C2)cc1 (stereo unspecified),0,-4,0
Cc1ccc(C)c(N2CCN(C(=O)CCc3c(C)c4c(C)nn(-c5ccccc5)c4n(C)c3=O)CC2)c1,16,15,7
CCn1cnc2c1c(=O)n(CC(=O)NCc1ccc3c(c1)OCO3)c(=O)n2Cc1ccccc1,-71,8,37*
O=C(c1ccncc1)N1CCC2(CC1)CC1(CO2)Nc2ccccc2-n2cccc21 (stereo unspecified),-79,-1,38*
C=Cc1ccc(Cn2c(C(=O)O)c(CNC(C)CCc3ccccc3)c3ccccc32)cc1 (stereo unspecified),12,27,16
O=C(c1ccc(F)cc1Cl)N1CCN(C(=O)c2cnn3ccccc23)CC1,16,14,2
O=C(c1ccccc1)C1CCN(S(=O)(=O)c2ccc(Cl)cc2)CC1,31*,14,12
Cc1nc2sccn2c1-c1nc(-c2cc(Cl)ccc2Cl)cs1,46*,19,49*
CC(=O)Nc1cccc(OC(=O)/C=C/c2ccc(Cl)cc2)c1,-7,-10,3
Cc1cnc(-c2cc(CC3CCCN(Cc4scnc4C)C3)ncn2)[nH]1 (stereo unspecified),8,2,0
COc1ccc(Cl)cc1NC(=O)Cn1cc(S(=O)(=O)N2CCC(C)CC2)c2ccccc2c1=O,1,4,0
COc1ccc(CNC(=O)C2CCN(c3ccncc3)CC2)c(OC)c1,6,1,3
COc1ccc(NS(=O)(=O)c2cccc(NC(=O)CCC(=O)c3ccc(Cl)cc3)c2)cc1,-1,4,9
CC(=O)N1C[C@H](Oc2ccccn2)[C@H]2C[C@@H]1CC[C@H]2N1CCOCC1,6,7,2
